Spn DPM-DC inh – S. pneumoniae DPM-DC inhibition; actives 0.49% (n = 65,000); purified DPM-DC, PK/LDH coupled NADH fluorescence; calls only at 10 µM; AID 556;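 active = the 320 compounds with the highest percent inhibition in the single-dose primary screen, excluding strongly autofluorescent ones, cut at about 32% in these data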;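 note: kinetic rate of NADH fluorescence loss reporting ADP formed by the decarboxylase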
NADH coupling – blocks coupling enzymes of NAD/NADH assays. AID 774. IC50, µM (top dose mostly 10 µM). coupled PK/LDH NADH assays, four targets. actives 0.02% (n = 65,000);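 active = single-dose screening hits from any of four coupled enzyme assays that gave an IC50 when retested across doses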;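 note: the DPM-DC format reads NADH fluorescence rather than 340 nm absorbance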
Spn PMK inh – S. pneumoniae PMK inhibition; purified PMK, PK/LDH-coupled NADH absorbance 340 nm; inhibition, % at 10 µM; actives 0.49% (n = 65,000); AID 539;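 active = top-ranked compounds by inhibition in the single 10 µM screen, taking a fixed number of the strongest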
Fluor 339 460 – intrinsic fluorescence of library compounds, ex339/em460 – biochemical, MLSMR library, data from DPM-DC assay, artefact control, profiling panel. fluorescence fold increase at 10 µM. compound autofluorescence, ex339/em460 nm, NADH buffer; stronger effect = higher value; 1 = no-compound wells, NADH background. actives 5.5% (n = 65,000). AID 709;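 active = at 10 µM, mean starting fluorescence two-fold or more over control wells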;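 note: signal is the first read of a kinetic run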
Abs 340nm – absorbance at 340 nm; fold change at 10 µM; AID 708; compound absorbance at 340 nm, fold over control; 65,000 tested, under 10 active;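 active = at 10 µM dose, initial 340 nm absorbance at least 2 fold that of control wells; inactive = change under 2 fold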;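 note: initial absorbance extrapolated from kinetic A340 decline of NADH oxidation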
MK inhibit – S. pneumoniae mevalonate kinase inhibition; purified MK, PK/LDH-coupled NADH absorbance 340 nm; inhibition, % at 10 µM; actives 0.48% (n = 65,000);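 active = ranked among the strongest by inhibition in the single 10 µM screen, a fixed top-ranked set picked for dose follow-up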
Hits are given with their value; - = inactive; . = no result given; + = active, no number. Shown are actives, neighbours in structure and some others; about 6.3% of the full set was active somewhere.

SMILES	Spn DPM-DC inh	NADH coupling	Spn PMK inh	Fluor 339 460	Abs 340nm	MK inhibit
CCC(=O)Nc1cc(NC(=O)CSc2nnc(C(C)C)n2CC)ccc1C	-	-	-	-	-	-
COc1ccccc1-c1cc(C(F)(F)F)nc(S(=O)(=O)CCCC(=O)N2CCOCC2)n1	-	-	-	-	-	-
COCCCn1c(C)nc2c(c1=O)c1nc3ccccc3nc1n2CCc1ccccc1	.	-	-	2.4	-	-
COC(=O)c1nc(-c2ccc(C)cc2)oc1N(C)C	.	-	-	4.95	-	-
Cc1ccc2cccc(SCC(=O)NCc3ccco3)c2n1	.	-	-	3.85	-	-
CCOC(=O)c1cc(-c2ccco2)nc2c1c(C)nn2-c1ccccc1	-	-	-	2.5	-	-
CCN(CC)c1ccc2c(C)c(CN3CCOCC3)c(=O)oc2c1	.	-	-	4.31	-	-
CCCCCNC(=O)C(C#N)c1nc2ccccc2nc1N1CCCC1 (stereo not given)	-	-	-	2.4	-	-
Nc1nnc(SCC(=O)NCc2ccc3c(c2)OCO3)s1	-	-	-	-	-	-
Cc1ccc(S(=O)(=O)N2CCCC(C(=O)NCC3COCCO3)C2)cc1 (stereo not given)	-	-	-	-	-	-
CCc1cc(=O)oc2c(C)c(O)c(CN(C)C)cc12	.	-	-	3.9	-	-
CCOC(=O)c1nn(-c2ccccc2C)c(=O)c(C#N)c1C	-	-	-	-	-	-
CCOC(=O)c1c(-c2ccccc2)csc1NC(=O)c1nn(CC)cc1Br	.	-	-	3.5	-	-
COc1ccc(OC)c(C(C)NC(=O)c2ccco2)c1 (stereo not given)	-	-	-	-	-	-
COc1ccc(CCn2c(=N)c(C(=O)N3CCN(C)CC3)cc3c(=O)n4ccccc4nc32)cc1	-	-	-	-	-	-
CC(C)(C)OC(=O)N1CCCC1C(=O)NCCc1ccccc1 (stereo not given)	-	-	-	-	-	-
CCCn1c(C)nc2c(c1=O)c1nc3ccccc3nc1n2-c1ccc2c(c1)OCCO2	+	-	-	2.6	-	-
CCn1c(SCC(=O)OC2CCCCC2)nnc1-c1ccncc1	-	-	-	-	-	-
CC(C)c1nc2oc3c(NCC4CCCO4)ncnc3c2c2c1COC(C)(C)C2 (stereo not given)	.	-	-	3.8	-	-
O=C(O)CN(Cc1ccccc1)S(=O)(=O)c1ccc(F)cc1	-	-	-	-	-	-
NC(=O)c1ccccc1NC(=O)CS(=O)(=O)Cc1ccccc1	-	-	-	-	-	-
CCCCn1nnc(NC(=O)c2ccc(-c3ccccc3)cc2)n1	-	-	-	-	-	-
COC(=O)c1ccccc1S(=O)(=O)N(Cc1ccco1)Cc1cc2cc(OC)ccc2[nH]c1=O	-	-	-	2.1	-	-
CC1=C(C(=O)OC(C)C)C(c2ccc(Br)s2)NC(=O)N1C (stereo not given)	-	-	-	-	-	-
O=C(c1ccc(N2CCOCC2)nc1)N1CCOCC1	-	-	-	-	-	-
SMILES	Spn DPM-DC inh	NADH coupling	Spn PMK inh	Fluor 339 460	Abs 340nm	MK inhibit
COc1ccc(-c2nc(C#N)c(NCCCN3CCOCC3)o2)cc1	.	-	-	2.1	-	-
O=C(c1ccco1)N1CCN(C(=O)c2cc3c(s2)-c2ccccc2OC3)CC1	.	-	-	2.4	-	-
COCCCNC(=O)c1c(N)n(-c2ccc3c(c2)OCO3)c2nc3ccccc3nc12	-	-	-	2.67	-	-
O=C(Nc1ccc2oc(-c3ccc(F)cc3)nc2c1)c1ccccc1F	-	-	-	2.98	-	-
CCCCn1c(SCC(=O)NCc2ccco2)nc2ccc(N3CCOCC3)cc2c1=O	-	-	-	3.77	-	-
COc1ccc2oc(=O)c(C(=O)N3CCN(C45CC6CC(CC(C6)C4)C5)CC3)cc2c1	.	-	-	3.7	-	-
CCOC(=O)c1[nH]c2ccc(OC)cc2c1NS(=O)(=O)c1ccc(OC)cc1OC	-	-	-	-	-	-
Cc1cc(C)c2c(n1)nn1c(NCCN3CCOCC3)cc(C)nc21	.	-	-	3.82	-	-
CCn1cc(C(=O)NCc2ccc3c(c2)OCO3)c(=O)c2cc(F)c(N3CCN(C)CC3)cc21	-	-	-	2.2	-	-
COC(=O)CC(=O)CSc1nc2c(cc1C#N)CCCCC2	.	-	-	3.9	-	-
CCc1cc(C(=O)OC)c(NC(=O)c2cc(Br)cs2)s1	-	-	-	2.19	-	-
COc1ccc2[nH]c(=O)c(CN(C(=O)c3ccccn3)C3CCCCC3)cc2c1	-	-	-	2.9	-	-
N#Cc1nc(-c2ccc(OCc3ccc(Cl)cc3)cc2)oc1N1CCOCC1	-	-	-	-	-	-
CCc1nc(NC(C)C)c2oc3ccccc3c2n1	-	-	-	-	-	-
Cc1cc(=O)[nH]c(S/C=C/c2ccccc2)n1	-	-	-	-	-	-
CN1CCc2c(sc3c2C(=O)NC(c2ccccn2)N3)C1 (stereo not given)	-	-	-	2.41	-	-
Cc1cc(C)c2oc(-c3ccc(Cl)c(NC(=O)c4ccc(C#N)cc4F)c3)nc2c1	.	-	-	4	-	-
CCOC(=O)c1cnn2c(C)cc(-c3ccccc3)nc12	.	-	-	3.7	-	-
N#Cc1nc(-c2cccc3ccccc23)oc1NCCN1CCOCC1	.	-	-	3.6	-	-
COc1ccc(S(=O)(=O)c2c(N)n(Cc3ccco3)c3nc4ccccc4nc23)cc1	.	-	-	3.8	-	-
O=C(Cn1c(=O)oc2ccccc21)NC(=O)NCc1ccco1	-	-	-	-	-	-
CCOC(=O)CSc1nc2ccc(N3CCOCC3)cc2c(=O)n1Cc1ccc2c(c1)OCO2	-	-	-	2.27	-	-
CCc1nc(Nc2ccncc2)c2oc3ccccc3c2n1	-	-	-	2	-	-
COC(=O)Nc1c(-c2ccccc2)nc2ccccn12	.	-	-	2.1	-	-
O=C(NC1CCCCC1)C1CCCN(c2nnnn2-c2ccccc2)C1 (stereo not given)	-	-	-	-	-	-
SMILES	Spn DPM-DC inh	NADH coupling	Spn PMK inh	Fluor 339 460	Abs 340nm	MK inhibit
COc1ccc(S(=O)(=O)Nc2cccc(NC(C)=O)c2)cc1	-	-	-	-	-	-
CC1(CC(=O)O)SC(=O)NC1=O (stereo not given)	-	-	-	-	-	-
CC(C)N(C(=O)CSc1nnnn1C1CCCC1)C(C)C	-	-	-	-	-	-
O=C(C1CCC(N2C(=O)C3CC=CCC3C2=O)CC1)N1CCCCC1 (stereo not given)	-	-	-	-	-	-
COc1cc2cc(CN(Cc3cccnc3)C(=O)NCc3ccccc3)c(=O)[nH]c2cc1OC	.	-	-	4.8	-	-
COc1ccc(N2CCN(c3oc(-c4ccco4)nc3C#N)CC2)cc1	-	-	-	-	-	-

Source: PubChem
